# How the values were obtained:
# Assay in all cases: DAPPL (digital affinity profiling via proximity ligation, sequencing); 10 mM Tris-HCl pH 7.5, 50 mM NaCl, 1 mM DTT, 4% glycerol, room temperature, 30 min; GST-TFs on glutathione beads, 16-mer random dsDNA library, 0.1% formaldehyde crosslink after washing; high values mean tight binding
# FLI1 = biological target: T1, FLI1 (Homo sapiens, UniProt Q01543 1-452); details: protein: recombinant; tags: N-terminal GST; dsDNA, one strand shown
# T1 sequence: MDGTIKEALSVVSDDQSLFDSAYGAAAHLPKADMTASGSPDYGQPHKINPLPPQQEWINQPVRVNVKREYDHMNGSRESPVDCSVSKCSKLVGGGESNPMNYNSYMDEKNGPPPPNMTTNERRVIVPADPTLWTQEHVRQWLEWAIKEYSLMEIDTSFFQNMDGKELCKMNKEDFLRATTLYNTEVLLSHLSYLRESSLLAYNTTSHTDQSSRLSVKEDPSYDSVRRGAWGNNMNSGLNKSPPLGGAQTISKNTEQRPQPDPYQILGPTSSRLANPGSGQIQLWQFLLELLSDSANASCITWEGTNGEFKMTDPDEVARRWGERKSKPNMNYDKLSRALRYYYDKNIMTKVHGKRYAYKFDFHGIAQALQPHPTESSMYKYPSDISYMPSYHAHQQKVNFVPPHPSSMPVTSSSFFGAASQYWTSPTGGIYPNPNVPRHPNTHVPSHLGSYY
# Procedure, shortened: (§1)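 Sequencing on an Illumina NextSeq500 followed washing, crosslinking with 0.1% formaldehyde, proximity ligation (BsaI/T4 ligase, 1 h, 37 °C) and PCR amplification of pools that had been incubated for 30 min at room temperature with 200 nmole of a random double-stranded 16-mer DNA library in Tris/NaCl/DTT/glycerol buffer. Each pool held DNA-barcoded human transcription factors, expressed in yeast as GST fusions and captured on glutathione beads, plus a tag-only sample. Binding signal is a hexamer's read frequency for a factor divided by its frequency in the tag-only sample.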
# ELK1 = biological target: T2, ELK1 (Homo sapiens, UniProt P19419 1-428); details: protein: recombinant; tags: N-terminal GST; dsDNA, one strand shown
# T2 sequence: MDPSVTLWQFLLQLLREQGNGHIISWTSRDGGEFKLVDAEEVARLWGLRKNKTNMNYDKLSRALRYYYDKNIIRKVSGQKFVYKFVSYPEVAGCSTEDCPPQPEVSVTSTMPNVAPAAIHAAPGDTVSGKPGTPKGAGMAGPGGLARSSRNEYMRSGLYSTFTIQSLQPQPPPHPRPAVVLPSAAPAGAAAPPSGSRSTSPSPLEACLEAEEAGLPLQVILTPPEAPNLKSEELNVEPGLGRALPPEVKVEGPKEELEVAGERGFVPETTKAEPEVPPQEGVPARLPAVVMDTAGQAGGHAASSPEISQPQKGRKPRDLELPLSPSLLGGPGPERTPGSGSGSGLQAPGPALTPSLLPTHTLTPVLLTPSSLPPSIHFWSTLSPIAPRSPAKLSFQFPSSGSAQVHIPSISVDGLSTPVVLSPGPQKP
# Procedure, shortened: as §1
# GABPA = biological target: T3, GABPA (Homo sapiens, UniProt Q06546 1-454); details: protein: recombinant; tags: N-terminal GST; dsDNA, one strand shown
# T3 sequence: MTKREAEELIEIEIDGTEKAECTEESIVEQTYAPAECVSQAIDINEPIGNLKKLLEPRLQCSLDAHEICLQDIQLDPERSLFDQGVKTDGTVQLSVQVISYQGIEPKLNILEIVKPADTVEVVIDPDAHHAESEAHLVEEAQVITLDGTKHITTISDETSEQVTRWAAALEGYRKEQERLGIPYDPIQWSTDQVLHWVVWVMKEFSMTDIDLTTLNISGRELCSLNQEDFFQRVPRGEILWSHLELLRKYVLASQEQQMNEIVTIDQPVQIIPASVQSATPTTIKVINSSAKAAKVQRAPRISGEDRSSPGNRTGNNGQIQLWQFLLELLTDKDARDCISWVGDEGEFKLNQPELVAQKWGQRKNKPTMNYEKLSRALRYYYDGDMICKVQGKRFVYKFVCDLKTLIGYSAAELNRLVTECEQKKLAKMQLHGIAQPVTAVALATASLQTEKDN
# Procedure, shortened: as §1
# ERG = biological target: T4, ERG (Homo sapiens, UniProt P11308 1-479); details: protein: recombinant; tags: N-terminal GST; dsDNA, one strand shown
# T4 sequence: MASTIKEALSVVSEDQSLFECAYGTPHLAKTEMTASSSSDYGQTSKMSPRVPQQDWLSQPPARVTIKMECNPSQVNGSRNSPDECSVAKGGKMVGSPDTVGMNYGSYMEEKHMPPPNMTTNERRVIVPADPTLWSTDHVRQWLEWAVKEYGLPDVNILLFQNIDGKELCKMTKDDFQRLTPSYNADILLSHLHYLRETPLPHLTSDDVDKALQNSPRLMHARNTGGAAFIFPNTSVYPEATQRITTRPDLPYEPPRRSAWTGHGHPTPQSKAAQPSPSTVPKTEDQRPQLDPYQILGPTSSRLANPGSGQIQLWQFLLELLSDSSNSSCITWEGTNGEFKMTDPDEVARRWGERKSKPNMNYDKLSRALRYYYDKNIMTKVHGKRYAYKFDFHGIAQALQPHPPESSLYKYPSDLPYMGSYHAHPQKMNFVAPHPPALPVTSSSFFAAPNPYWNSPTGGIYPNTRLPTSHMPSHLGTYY
# Procedure, shortened: as §1
# ELF1 = ELF1 (Homo sapiens, UniProt P32519 1-619); details: protein: recombinant; tags: N-terminal GST; dsDNA, one strand shown
# Chain of ELF1 (P32519 whole entry): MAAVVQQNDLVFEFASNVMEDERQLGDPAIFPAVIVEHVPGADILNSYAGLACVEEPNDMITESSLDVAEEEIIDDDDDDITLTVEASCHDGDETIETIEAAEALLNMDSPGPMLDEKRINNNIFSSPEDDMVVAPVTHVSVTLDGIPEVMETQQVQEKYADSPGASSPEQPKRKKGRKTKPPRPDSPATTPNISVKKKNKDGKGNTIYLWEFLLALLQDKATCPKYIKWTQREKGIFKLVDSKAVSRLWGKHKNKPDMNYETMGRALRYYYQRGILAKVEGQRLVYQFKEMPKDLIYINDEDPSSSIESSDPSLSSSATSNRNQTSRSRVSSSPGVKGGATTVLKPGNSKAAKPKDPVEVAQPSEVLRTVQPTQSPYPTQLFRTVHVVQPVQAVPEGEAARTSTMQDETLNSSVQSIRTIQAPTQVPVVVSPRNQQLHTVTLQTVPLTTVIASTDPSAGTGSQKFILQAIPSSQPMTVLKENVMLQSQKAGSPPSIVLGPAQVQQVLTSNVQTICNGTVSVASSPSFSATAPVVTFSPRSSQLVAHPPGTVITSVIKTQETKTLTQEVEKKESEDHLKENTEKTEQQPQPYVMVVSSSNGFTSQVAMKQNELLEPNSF
# Procedure, shortened: as §1
# EHF = biological target: T5, EHF (Homo sapiens, UniProt Q9NZC4 1-300); details: protein: recombinant; tags: N-terminal GST; dsDNA, one strand shown
# T5 sequence: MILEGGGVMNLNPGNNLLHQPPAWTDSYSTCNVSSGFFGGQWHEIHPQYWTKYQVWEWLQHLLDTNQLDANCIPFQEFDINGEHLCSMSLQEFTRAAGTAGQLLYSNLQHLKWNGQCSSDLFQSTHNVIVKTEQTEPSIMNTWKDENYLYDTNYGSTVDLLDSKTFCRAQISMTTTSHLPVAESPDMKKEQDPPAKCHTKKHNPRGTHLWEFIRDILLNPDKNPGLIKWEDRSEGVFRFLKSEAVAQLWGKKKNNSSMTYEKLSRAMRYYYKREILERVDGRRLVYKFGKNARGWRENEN
# Procedure, shortened: as §1
# SPI1 = SPI1 (Homo sapiens, UniProt P17947 1-270); details: protein: recombinant; tags: N-terminal GST; dsDNA, one strand shown
# Procedure, shortened: as §1
# SPIB = SPIB (Homo sapiens, UniProt Q01892 1-262); details: protein: recombinant; tags: N-terminal GST; dsDNA, one strand shown
# Chain of SPIB (Q01892 whole entry): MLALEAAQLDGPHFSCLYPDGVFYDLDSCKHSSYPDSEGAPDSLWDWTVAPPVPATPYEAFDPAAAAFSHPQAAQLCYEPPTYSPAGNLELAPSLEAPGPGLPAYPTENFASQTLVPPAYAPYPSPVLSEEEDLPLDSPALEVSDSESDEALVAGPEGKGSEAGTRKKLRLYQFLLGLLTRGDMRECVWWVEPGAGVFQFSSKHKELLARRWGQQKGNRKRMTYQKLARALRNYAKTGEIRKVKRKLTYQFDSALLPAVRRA
# Procedure, shortened: as §1
# ELK3 = biological target: T6, ELK3 (Homo sapiens, UniProt P41970 1-407); details: protein: recombinant; tags: N-terminal GST; dsDNA, one strand shown
# T6 sequence: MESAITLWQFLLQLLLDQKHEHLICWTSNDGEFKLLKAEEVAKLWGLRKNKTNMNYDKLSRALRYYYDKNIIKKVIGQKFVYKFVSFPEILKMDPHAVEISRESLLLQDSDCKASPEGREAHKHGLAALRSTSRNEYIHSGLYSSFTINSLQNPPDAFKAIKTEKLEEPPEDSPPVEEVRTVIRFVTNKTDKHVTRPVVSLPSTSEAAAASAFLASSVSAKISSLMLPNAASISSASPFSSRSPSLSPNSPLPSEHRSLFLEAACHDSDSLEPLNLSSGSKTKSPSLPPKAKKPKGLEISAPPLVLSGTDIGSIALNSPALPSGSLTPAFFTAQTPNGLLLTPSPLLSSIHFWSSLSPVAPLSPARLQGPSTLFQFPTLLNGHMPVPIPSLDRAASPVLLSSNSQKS
# Procedure, shortened: as §1
# FEV = biological target: T7, FEV (Homo sapiens, UniProt Q99581 1-238); details: protein: recombinant; tags: N-terminal GST; dsDNA, one strand shown
# T7 sequence: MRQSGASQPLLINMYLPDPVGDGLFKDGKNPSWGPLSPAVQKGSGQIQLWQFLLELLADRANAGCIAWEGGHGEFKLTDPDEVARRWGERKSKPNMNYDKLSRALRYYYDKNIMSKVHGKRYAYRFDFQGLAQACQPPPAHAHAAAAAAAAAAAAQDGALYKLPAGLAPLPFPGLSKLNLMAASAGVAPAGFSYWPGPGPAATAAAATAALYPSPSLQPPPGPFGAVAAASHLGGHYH
# Procedure, shortened: as §1
# ETV5 = ETV5 (Homo sapiens, UniProt P41161 1-510); details: protein: recombinant; tags: N-terminal GST; dsDNA, one strand shown
# Chain of ETV5 (P41161 whole entry): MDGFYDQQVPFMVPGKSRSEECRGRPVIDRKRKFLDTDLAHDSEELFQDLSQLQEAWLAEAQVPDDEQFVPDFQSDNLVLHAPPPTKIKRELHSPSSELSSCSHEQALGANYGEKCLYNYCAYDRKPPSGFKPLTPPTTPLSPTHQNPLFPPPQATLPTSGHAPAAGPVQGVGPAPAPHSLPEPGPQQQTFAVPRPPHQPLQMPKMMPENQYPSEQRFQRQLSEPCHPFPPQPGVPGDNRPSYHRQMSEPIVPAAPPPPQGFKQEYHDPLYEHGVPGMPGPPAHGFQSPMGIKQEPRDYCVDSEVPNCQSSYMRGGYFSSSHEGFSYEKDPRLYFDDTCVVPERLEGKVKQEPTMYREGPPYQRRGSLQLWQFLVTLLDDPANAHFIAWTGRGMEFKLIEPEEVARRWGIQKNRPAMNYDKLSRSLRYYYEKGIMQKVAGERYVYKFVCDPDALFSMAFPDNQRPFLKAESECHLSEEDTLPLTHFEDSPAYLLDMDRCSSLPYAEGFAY
# Procedure, shortened: as §1
# HSF1 = HSF1 (Homo sapiens, UniProt Q00613 1-529); details: protein: recombinant; tags: N-terminal GST; chain copies: 3; dsDNA, one strand shown
# Chain of HSF1 (Q00613 whole entry): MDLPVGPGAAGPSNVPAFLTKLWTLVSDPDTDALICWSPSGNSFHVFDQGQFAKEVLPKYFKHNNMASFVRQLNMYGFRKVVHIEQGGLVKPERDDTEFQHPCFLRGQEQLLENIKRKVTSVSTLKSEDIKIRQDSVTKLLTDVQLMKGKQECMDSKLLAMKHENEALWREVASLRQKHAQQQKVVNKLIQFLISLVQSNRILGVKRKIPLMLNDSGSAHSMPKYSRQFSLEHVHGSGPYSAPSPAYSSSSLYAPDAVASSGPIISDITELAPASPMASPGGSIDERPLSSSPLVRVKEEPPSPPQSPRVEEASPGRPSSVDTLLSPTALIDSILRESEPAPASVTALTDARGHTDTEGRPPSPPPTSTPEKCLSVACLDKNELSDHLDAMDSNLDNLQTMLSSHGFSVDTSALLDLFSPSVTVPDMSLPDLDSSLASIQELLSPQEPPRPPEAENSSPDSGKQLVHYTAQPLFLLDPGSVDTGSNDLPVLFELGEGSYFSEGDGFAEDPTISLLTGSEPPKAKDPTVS
# Procedure, shortened: as §1
# SPIC = biological target: T8, SPIC (Homo sapiens, UniProt Q8N5J4 1-248); details: protein: recombinant; tags: N-terminal GST; dsDNA, one strand shown
# T8 sequence: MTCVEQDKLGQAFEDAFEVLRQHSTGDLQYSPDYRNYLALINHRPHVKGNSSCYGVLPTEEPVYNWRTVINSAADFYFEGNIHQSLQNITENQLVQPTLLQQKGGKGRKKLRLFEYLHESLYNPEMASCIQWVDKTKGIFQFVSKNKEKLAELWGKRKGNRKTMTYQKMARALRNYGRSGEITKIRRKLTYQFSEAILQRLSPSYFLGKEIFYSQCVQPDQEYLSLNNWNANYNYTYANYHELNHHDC
# Procedure, shortened: as §1
# ELF4 = ELF4 (Homo sapiens, UniProt Q99607 1-663); details: protein: recombinant; tags: N-terminal GST; dsDNA, one strand shown
# Chain of ELF4 (Q99607 whole entry): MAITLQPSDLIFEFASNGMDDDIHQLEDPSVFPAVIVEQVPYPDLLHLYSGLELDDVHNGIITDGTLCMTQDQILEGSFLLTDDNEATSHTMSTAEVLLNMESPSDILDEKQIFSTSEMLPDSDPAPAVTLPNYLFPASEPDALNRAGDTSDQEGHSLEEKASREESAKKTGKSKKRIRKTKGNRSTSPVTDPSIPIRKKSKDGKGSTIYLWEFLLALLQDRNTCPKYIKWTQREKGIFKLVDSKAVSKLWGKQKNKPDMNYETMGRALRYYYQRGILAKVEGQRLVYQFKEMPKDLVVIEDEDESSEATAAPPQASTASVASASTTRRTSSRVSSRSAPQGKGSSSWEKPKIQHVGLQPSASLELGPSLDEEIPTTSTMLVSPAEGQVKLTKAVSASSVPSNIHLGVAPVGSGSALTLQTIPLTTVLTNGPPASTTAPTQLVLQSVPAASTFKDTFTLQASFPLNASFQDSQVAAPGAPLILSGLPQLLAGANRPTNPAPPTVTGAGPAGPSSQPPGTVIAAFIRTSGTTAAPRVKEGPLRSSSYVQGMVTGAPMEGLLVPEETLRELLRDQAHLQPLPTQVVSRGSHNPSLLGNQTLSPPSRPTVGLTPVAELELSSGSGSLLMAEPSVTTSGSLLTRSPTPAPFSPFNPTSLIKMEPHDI
# Procedure, shortened: as §1
# ELK4 = biological target: T9, ELK4 (Homo sapiens, UniProt P28324-2 1-405); details: protein: recombinant; tags: N-terminal GST; dsDNA, one strand shown
# T9 sequence: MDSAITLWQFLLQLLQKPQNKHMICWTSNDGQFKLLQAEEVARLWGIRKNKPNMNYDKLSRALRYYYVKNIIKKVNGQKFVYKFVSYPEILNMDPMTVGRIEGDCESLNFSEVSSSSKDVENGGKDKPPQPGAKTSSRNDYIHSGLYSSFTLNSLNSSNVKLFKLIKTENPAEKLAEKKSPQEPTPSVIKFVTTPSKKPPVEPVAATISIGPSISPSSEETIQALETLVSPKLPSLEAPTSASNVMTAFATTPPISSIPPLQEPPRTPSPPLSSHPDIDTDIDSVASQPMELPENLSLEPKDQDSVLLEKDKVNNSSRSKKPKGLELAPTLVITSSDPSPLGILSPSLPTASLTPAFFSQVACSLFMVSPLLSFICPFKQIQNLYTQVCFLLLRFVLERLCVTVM
# Procedure, shortened: as §1
# ETV2 = biological target: T10, ETV2 (Homo sapiens, UniProt O00321 1-342); details: protein: recombinant; tags: N-terminal GST; dsDNA, one strand shown
# T10 sequence: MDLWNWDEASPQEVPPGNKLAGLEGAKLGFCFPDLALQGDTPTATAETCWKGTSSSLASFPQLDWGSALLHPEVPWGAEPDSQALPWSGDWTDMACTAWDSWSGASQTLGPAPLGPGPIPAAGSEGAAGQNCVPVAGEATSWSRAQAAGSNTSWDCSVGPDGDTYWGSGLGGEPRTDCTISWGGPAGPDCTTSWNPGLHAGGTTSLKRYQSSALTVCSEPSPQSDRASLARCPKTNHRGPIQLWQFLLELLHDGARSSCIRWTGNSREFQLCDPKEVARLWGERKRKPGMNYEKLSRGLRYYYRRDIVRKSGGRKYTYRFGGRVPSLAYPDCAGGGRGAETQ
# Procedure, shortened: as §1
# ELF3 = biological target: T11, ELF3 (Homo sapiens, UniProt P78545 1-371); details: protein: recombinant; tags: N-terminal GST; dsDNA, one strand shown
# T11 sequence: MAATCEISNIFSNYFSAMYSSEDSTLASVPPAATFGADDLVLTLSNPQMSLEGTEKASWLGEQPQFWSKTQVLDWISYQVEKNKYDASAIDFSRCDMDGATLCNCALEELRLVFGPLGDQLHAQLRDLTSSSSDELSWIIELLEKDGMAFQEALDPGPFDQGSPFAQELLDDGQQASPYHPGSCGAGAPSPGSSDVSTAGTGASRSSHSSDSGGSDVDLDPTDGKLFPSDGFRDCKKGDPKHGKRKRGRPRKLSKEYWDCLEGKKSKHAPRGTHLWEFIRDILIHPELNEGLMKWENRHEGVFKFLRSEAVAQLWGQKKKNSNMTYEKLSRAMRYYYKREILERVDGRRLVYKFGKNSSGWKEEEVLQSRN
# Procedure, shortened: as §1
# CRX = CRX (Homo sapiens, UniProt O43186 1-299); details: protein: recombinant; tags: N-terminal GST; dsDNA, one strand shown
# Chain of CRX (O43186 whole entry): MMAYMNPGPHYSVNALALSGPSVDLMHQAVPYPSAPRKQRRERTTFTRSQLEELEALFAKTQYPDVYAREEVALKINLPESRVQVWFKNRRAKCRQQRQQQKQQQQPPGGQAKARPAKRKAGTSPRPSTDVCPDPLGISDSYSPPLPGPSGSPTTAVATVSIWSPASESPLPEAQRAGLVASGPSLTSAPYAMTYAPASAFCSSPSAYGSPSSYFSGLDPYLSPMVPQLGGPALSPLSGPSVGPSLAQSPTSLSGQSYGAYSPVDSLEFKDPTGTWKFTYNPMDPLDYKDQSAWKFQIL
# Procedure, shortened: as §1
# ETV1 = ETV1 (Homo sapiens, UniProt P50549 1-477); details: protein: recombinant; tags: N-terminal GST; dsDNA, one strand shown
# Chain of ETV1 (P50549 whole entry): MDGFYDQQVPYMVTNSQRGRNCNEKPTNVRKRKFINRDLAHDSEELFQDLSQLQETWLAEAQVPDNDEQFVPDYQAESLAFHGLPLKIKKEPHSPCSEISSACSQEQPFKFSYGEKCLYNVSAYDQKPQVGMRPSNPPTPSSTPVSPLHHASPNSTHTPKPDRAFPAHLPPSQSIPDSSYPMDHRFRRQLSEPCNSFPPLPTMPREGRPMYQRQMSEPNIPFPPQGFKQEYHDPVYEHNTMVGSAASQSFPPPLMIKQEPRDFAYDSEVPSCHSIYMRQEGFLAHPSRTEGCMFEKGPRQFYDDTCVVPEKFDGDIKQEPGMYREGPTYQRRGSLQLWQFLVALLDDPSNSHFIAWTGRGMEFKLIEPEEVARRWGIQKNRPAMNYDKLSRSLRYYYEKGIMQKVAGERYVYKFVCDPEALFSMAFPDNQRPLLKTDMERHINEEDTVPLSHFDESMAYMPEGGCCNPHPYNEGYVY
# Procedure, shortened: as §1
sequence,measurement,setting,value
ACGTCC,binding signal,FLI1,"1.59 fold enrichment (6-mer frequency, TF over GST control)"
same,binding signal,ELK1,"1.58 fold enrichment (6-mer frequency, TF over GST control)"
same,binding signal,GABPA,"1.61 fold enrichment (6-mer frequency, TF over GST control)"
same,binding signal,ERG,"1.67 fold enrichment (6-mer frequency, TF over GST control)"
same,binding signal,ELF1,"1.55 fold enrichment (6-mer frequency, TF over GST control)"
same,binding signal,EHF,"1.63 fold enrichment (6-mer frequency, TF over GST control)"
same,binding signal,SPI1,"1.49 fold enrichment (6-mer frequency, TF over GST control)"
same,binding signal,SPIB,"1.72 fold enrichment (6-mer frequency, TF over GST control)"
same,binding signal,ELK3,"1.85 fold enrichment (6-mer frequency, TF over GST control)"
same,binding signal,FEV,"1.81 fold enrichment (6-mer frequency, TF over GST control)"
same,binding signal,ETV5,"1.65 fold enrichment (6-mer frequency, TF over GST control)"
same,binding signal,HSF1,"1.07 fold enrichment (6-mer frequency, TF over GST control)"
same,binding signal,SPIC,"1.59 fold enrichment (6-mer frequency, TF over GST control)"
same,binding signal,ELF4,"1.54 fold enrichment (6-mer frequency, TF over GST control)"
same,binding signal,ELK4,"1.46 fold enrichment (6-mer frequency, TF over GST control)"
same,binding signal,ETV2,"1.39 fold enrichment (6-mer frequency, TF over GST control)"
same,binding signal,ELF3,"1.39 fold enrichment (6-mer frequency, TF over GST control)"
same,binding signal,CRX,"1.01 fold enrichment (6-mer frequency, TF over GST control)"
same,binding signal,ETV1,"1.63 fold enrichment (6-mer frequency, TF over GST control)"

# Reference: PMC7862700, “An all-to-all approach to the identification of sequence-specific readers for epigenetic DNA modifications on cytosine”
